Hits are enriched below; roughly 12% of the tested compounds scored in any of these assays.
G9a inh: blocks human histone lysine methyltransferase G9a. Q96KQ7. G9a H3K9 monomethylation, AlphaScreen, 2 h. Potency, µM (highest dose often 102 µM), without a hit: at the top dose activity, negative = inhibition, hits mostly inhibitors. hit rate 8.8% among 350,000; further: on the % scale 0 is the no-effect control and ±100 the full control effect; nearly all actives have a fitted effect of over 75% in size
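Using a bead-based AlphaScreen, monomethylated H3K9 product from 2 h room-temperature reactions (G9a 20 nM, peptide 500 nM, SAM 20 uM) was detected with 0.5 ug/mL rabbit anti-H3K9me1 antibody.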
BAZ2B block: BAZ2B (human) inhibition; hit rate 4.4% among 360,000; Potency, µM (top dose mostly 114 µM), for the others: at the highest dose activity change, negative = inhibition, hits mostly inhibitors; Q9UIF8; AlphaScreen BAZ2B-H3K14Ac peptide displacement; further: on the % scale 0 is the no-effect control and ±100 the full control effect; nearly all actives have a fitted effect of over 60% in size
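Multi-concentration screen (max 110 uM) measuring displacement of acetylated histone H3 peptide from BAZ2B by AlphaScreen, using 50 nM protein, 50 nM peptide and 10 ug/mL streptavidin donor plus Ni-chelate acceptor beads.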
HP1b binding inh: blocks HP1-beta chromodomain binding to methylated histone tails; P83916; AlphaScreen HP1-beta / biotin-H3K9me3 peptide binding; Potency, µM (doses to about 114 µM), for the others: at the highest dose activity change, negative = inhibition, most hits filed as inhibitors; hit rate 0.56% among 390,000; AID 540317; further: nearly all actives have a fitted effect of over 70% in size
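HP1-beta protein (50 nM final) preincubated 30 min at room temperature with biotinylated H3(1-18)K9me3 peptide (50 nM) in PBS pH 7.4, 0.01% Tween-20, then compound added for 30 min. AlphaScreen streptavidin donor/nickel chelate acceptor beads (10 ug/mL final), 30 min dark, luminescence read.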
JMJD2A Tudor: blocks the human JMJD2A Tudor domain; AlphaScreen JMJD2A-Tudor / H3K4me3 peptide binding; Potency, µM (series often up to 114 µM), inactives show top-dose activity change, negative = inhibition, most hits filed as inhibitors; hit rate 4.4% among 390,000; further: on the % scale 0 is the no-effect control and ±100 the full control effect; nearly all actives have a fitted effect of over 50% in size
Sfp PPTase inh: inhibitors of Bacillus subtilis Sfp phosphopantetheinyl transferase; Q9F4F7; Biochemical Sfp PPTase activity, qHTS; Potency, µM, without a hit: largest response in the series, negative = inhibition, usual class: inhibitors; hit rate 3.5% among 310,000;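 further: the enzyme is Sfp with the accession as filed and its product quenches rhodamine fluorescence; 0% = enzyme reaction without inhibitor and -100% = no enzyme wells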
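After 15 min at room temperature with compound, 15 nM Sfp received 5 uM rhodamine-CoA plus 12.5 uM BHQ-2-ybbR (50 mM Hepes pH 7.6, 10 mM MgCl2). Rate came from the fluorescence difference over 30 min, ex 525/em 598 nm.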
L3MBTL1 block: inhibitors of human L3MBTL1; AlphaScreen L3MBTL1–H3K9me1 peptide binding; Potency, µM (highest dose often 57.1 µM), without a hit: at the highest dose activity, negative = inhibition, usual class: inhibitors; hit rate 0.66% among 230,000; further: on the % scale 0 is the no-effect control and ±100 the full control effect; nearly all actives have a fitted effect of over 60% in size
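L3MBTL1 (50 nM) pre-complexed 30 min with biotinylated H3(1-15)K9me1 peptide (75 nM), then compounds added for 30 min at room temperature; AlphaScreen streptavidin donor/nickel chelate acceptor beads (10 ug/mL final) read after 30 min dark incubation.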
* marks the source's active call; other numbers are inactive results; u = inconclusive; x = no result shown; [ ] = another dose, or the depositor's remark. The call rests on the fitted dose curve; in most records, active means well fitted curve in the direction sought with a large enough effect; inconclusive means small, poorly fitted or top-dose-only effect, or another doubt; inactive means no such curve, though single readings can be large; an effect the other way counts as inactive or inconclusive. Potency means the concentration at half of the fitted maximal effect.

SMILES | G9a inh | BAZ2B block | HP1b binding inh | JMJD2A Tudor | Sfp PPTase inh | L3MBTL1 block
COc1ccc(NC(=O)c2nc(S(C)(=O)=O)ncc2N(Cc2ccc(C)cc2)Cc2ccco2)cc1Cl | -34%[59 µM] | -26% | 28% | -15% | x | x
Cc1cc2ccccn2c1C(=O)c1ccc(N/N=C/c2ccc(C(=O)O)cc2)c([N+](=O)[O-])c1 | u | u | -10% | u | 5% | x
CN=c1scc(C)n1/N=C/c1ccc(O)c(O)c1O | u | 25µM* | u | 50µM* | 25µM* | x
COc1cc(C(C)=O)ccc1OCC(O)CNCC1(N2CCCCC2)CCCCC1 (stereo unspecified) | 28µM* | 50µM* | u | 3.2µM* | u | 7%
COc1ccc(-n2c(C)cc(/C=C3\C(=O)NN(c4ccccc4)C3=O)c2C)cc1 | -18% | -27% | -3% | -21% | 1% | -10%
CCOc1ccc(C2C(C(=O)Nc3ccc(C)cc3C)=C(C)Nc3c(C(=O)Nc4ccc(C)cc4)cnn32)cc1OC (stereo unspecified) | u | 3%[57.1 µM] | 23% | -3% | x | x
COc1ccc(-n2c(=O)c3ccc(C(=O)NCc4ccc(C)cc4)cc3n(CC(=O)Nc3ccc(C)cc3)c2=O)cc1 | -30%[59 µM] | x | 40% | -12% | x | x
C/C(CCN1CCCc2nc(C)c(C)cc21)=N\O[C@@H](C)c1cn([C@@H]2COC[C@@H]2O)nn1 | x | x | x | x | -4% | x
CC(=O)c1ccc(-n2c(CCC(=O)O)ccc2-c2cccs2)cc1 | 14µM* | u | -5% | u | 20µM* | -10%
NC(=S)N/N=C/c1ccc(-c2ccccc2)o1 | 6.3µM* | u | 14% | -35% | 4% | -6%
CS(=O)(=O)c1ccccc1C(=O)N1CCN(S(=O)(=O)c2ccc(C3CCCCC3)cc2)CC1 | 50µM* | -32% | 7% | -32% | x | -14%
O=C(Oc1ccccc1)C1O[C@@H]1c1ccccc1 (stereo partly specified) | x | x | x | x | -3% | x
Fc1ccc(Nc2nc(-c3cccnc3)cs2)cc1 | 18% | -23% | -11% | -10%[11.4 µM] | 11% | 0%
Cc1ccc[n+](-c2nc([O-])sc2/C=N/Nc2ccc([N+](=O)[O-])cc2)c1 | 11µM* | 40µM* | 4% | -18% | -8% | -16%
CCc1cccc2c(-c3ccccc3)nc(SCC(=O)Nc3ccccc3OC)nc12 | 19%[59 µM] | -1% | 64% | -19% | x | x
CCOc1ccccc1NC(=O)c1c(NCc2sccc2C)sc2c1CCC(C)C2 (stereo unspecified) | -29%[59 µM] | -29% | -4% | -29% | x | x
COc1ccc2oc(C(=O)CCC(=O)O)c(N)c2c1 | 50µM* | -9% | 70% | -5% | -7% | -2%
Cc1[nH]n(-c2ccccc2)c(=O)c1S(=O)(=O)c1ccccc1 | 45µM* | 42% | 33% | -27% | -7% | 4%
Cc1ccc(C)c(C(=O)COC(=O)CNS(=O)(=O)c2ccccc2)c1 | 71µM* | 4% | 1% | -14% | 5% | x
C[C@H](NC(=O)c1nc[nH]c1C(=O)NCCCCCN)C(=O)OC(C)(C)C | 23%[2.33 µM] | 50µM* | 13% | 56µM* | x | 1%
CC(C)C[C@@H](CC(=O)N[C@@H](CCC(=O)O)CC(=O)O)NC(=O)[C@@H]1CNCC[C@H]1NC(=O)C[C@H](CCCN)NC(=O)C[C@H](Cc1ccccc1)NC(=O)[C@@H]1CNCC[C@H]1N | x | x | x | x | -1% | x
CCOCCCNCC(=O)NCC1CCCCC1 | 20µM* | 50µM* | u | 20µM* | -23% | 13%
Cc1c(Cl)cccc1NS(=O)(=O)c1ccc(-c2cnc(C3CC3)o2)cc1 | -2%[59 µM] | -27% | 25% | -18% | x | x
Cc1noc(NS(=O)(=O)c2ccc(NC(=O)c3ccc(Cl)c(S(=O)(=O)N(C)c4ccccc4)c3)cc2)c1C | 50µM* | 45µM* | -22% | u | x | -4%
Cc1oc(-c2cccs2)nc1CS(=O)CC(=O)NCCc1ccccc1 (stereo unspecified) | 50µM* | -25% | 21% | -26% | -9% | x
SMILES | G9a inh | BAZ2B block | HP1b binding inh | JMJD2A Tudor | Sfp PPTase inh | L3MBTL1 block
Cn1c(=O)c2[nH]c(CN3CCN(Cc4ccccc4)CC3)nc2n(C)c1=O | u | -5% | 9% | 8.9µM* | -6% | x
c1cc(-c2nnc(-c3ccncc3)o2)ccn1 | 0% | -1% | 12% | -17% | 1% | -1%
CN1C(=O)N(C)C2(c3ccccc3)NC(=O)NC12c1ccccc1 (stereo unspecified) | -22% | -36% | 18% | 0% | -22% | 10%
OC[C@H]1OC(O)(CN2CCOCC2)[C@H](O)[C@@H]1O (stereo partly specified) | x | x | x | x | -3% | x
CCOC(=O)c1cc(-c2ccccc2)n(CCCC(=O)Nc2cccc(Cl)c2C)c1C | -18%[59 µM] | -9% | 9% | -15% | x | x
CCCCCCCC/C=C\CCCCCCCCN | 6%[12.7 µM] | x | x | x | 17% | x
CCN(CCNC(=O)C1CCC(=O)N1Cc1ccc(C)cc1)c1ccccc1 (stereo unspecified) | 50µM* | -24% | 28% | 4% | 15% | x
CCOC(=O)c1c(C)[nH]c(C)c1S(=O)(=O)N1CCCC(C(=O)N2CCN(c3ccc(Cl)cc3)CC2)C1 (stereo unspecified) | -1%[59 µM] | u | -4% | u | x | x
Oc1cc2c(cc1O)[C@@H]1c3ccc(O)c(O)c3OC[C@]1(O)C2 | x | x | x | x | 32µM* | x
CCCCC(=O)Nc1ccc(C(=O)NNC(=S)NC(=O)c2ccccc2[N+](=O)[O-])cc1 | u | -4% | 27% | -13% | 35µM* | 10%
COc1ccc(Cc2nc3ccc(C(=O)NCCc4ccc(Cl)cc4)cc3o2)cc1 | 7%[59 µM] | -10% | 17%[57 µM] | -11% | x | x
COc1cc2c(cc1OC)CN(CC(=O)Nc1ccc(C)cc1)CC2 | u | -36% | 26% | -17% | 23% | x
CN1CCN(c2ncc3nc(-c4cccc(C#N)c4)c(=O)n(CCc4ccccc4)c3n2)CC1 | 9%[0.501 µM] | x | x | x | -3% | x
CCN(CC)c1ccc(/C=C2/SC(=O)N(C(C)C)C2=O)o1 | 7.1µM* | u | 5% | u | 3.2µM* | -1%
CCCCN(CCCC)CCNC(=O)c1cn(C)c2ccc(S(=O)(=O)N3CCOCC3)cc2c1=O | 0%[59 µM] | x | 26% | -5% | x | x
CC12CCC(=O)N1C(C(=O)O)Cc1c2[nH]c2ccccc12 (stereo unspecified) | u | -35% | 29% | 79µM* | -2% | 7%
COc1ccc2[nH]c3c4c(ccc3c2c1)C(=O)C=CC4=O | x | 40µM* | u | u | 6.3µM* | 1%
CC(C)n1c(SCC(=O)Nc2ccc(F)cc2)nc2c(oc3ccccc32)c1=O | 6%[59 µM] | 1% | 36% | -1% | x | x
CCOC(=O)N1CCN(Cc2nc3ccc([N+](=O)[O-])cc3c(=O)n2-c2ccccc2F)CC1 | 79µM* | -37% | 13% | -8% | -26% | x
COC(=O)c1ccc(C(=O)OC)c(NC(=O)c2cnn3c(C(F)F)cc(-c4ccccc4)nc23)c1 | -17%[59 µM] | 3% | 8% | -12% | x | x
COc1ccc(-n2c(C)c([N+](=O)[O-])c3ccc(O)c(CN4CCCCC4)c32)cc1 | 25µM* | u | u | u | -19% | x
